± gives the standard deviation.

Experimental findings from the supplement of paper PMC10338343 are described below.
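Also: 1 nM active piRISC with 0.1 nM target library at 33 °C single turnover.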

The test system of one experiment is MILI (PIWIL2) piRISC loaded with L1MC piRNA (26 nt). In words: pre-steady-state target cleavage rate (min^-1); guide: L1MC piRNA 5'p-UAACUAAAUACUAUGCAAGCUGUAGG; MIWI and MILI are mouse PIWI proteins and EfPiwi is from a freshwater sponge; tags in brackets are library labels; higher = faster piRNA-guided slicing of the target. The settings on record: auxiliary factor: 500 nM mouse GTSF1. The gist of the method: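 Cleave-'n-Seq measured uncleaved targets by sequencing after a transcribed, DNA-blocked target RNA library […] was mixed with 1 nM active affinity-purified piRISC holding one synthetic guide, with or without 500 nM GTSF1 partner protein, at 33 °C in HEPES–potassium acetate buffer for 0–8 or 0–960 min. Counts were normalised to depth and to weakly complementary targets, three trials were pooled, and k3 was capped at 0.0001 min^-1. A burst-and-steady-state fit gave the pre-steady-state cleavage rate.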
As to UCCUGGUACAGCUUGCAUAGAUAUUAGUUA, the “pre-steady-state target cleavage rate” value turned out to be 0.0155 ± 0.005.
Same read-out and setting: the figure for UCCUGGAACAGCUUGCAUUAGUAUUUAGUUA is 0.0128 ± 0.0055.
The same measure, in the same setting: the value for UCCUGGAUGUCCUACGAUAGUAUUUAGUUA was 0.007 ± 0.004.
Still for that read-out and setting: the value for UCCUGGAUGUCCUUGCUUAGAAUUUAGUUA was 0.00442 ± 0.004; that for UCCUGGAUGUCGAACCAUAGUAUUUGAGUUA was less than 0.0001.
With UCCUGGUACAGCUUGCAUAGAAUUUUGUUA, the “pre-steady-state target cleavage rate” value is 0.0466 ± 0.016.
Same read-out and setting: the value for UCCUGGAUCAGCUUGCAUAGAUUUUAGUAA was 0.0227 ± 0.0073; that for UCCUGGAUGUCCAUGCAUACUAUUUAGUUA was 0.0122 ± 0.0052.
Same read-out and setting: the value for UCCUGGAACAGCUUGCUUAGUAUUUACAAA was 0.105 ± 0.026; that for UCCUGCUACAGCAAGCAUAGUAUUUACAAA was 0.191 ± 0.055; that for UCCUGGAUGAGCUUGCAUAGUAUUUUGUAA was 0.0267 ± 0.011.
The same measure, in the same setting: the value for UCCUGGAACACCUUGCAUAGUAUUUUCAAA was 0.0441 ± 0.015.
In the case of UCCUGGAACAGCUUGGUUAGUAUUUAGAAA, the “pre-steady-state target cleavage rate” value turned out to be 0.16 ± 0.04.
Same read-out and setting: the figure for UCCUGGUACAGCUUGCAUAGUAUUUUCAAA is 0.109 ± 0.027.
On the same count and under the same terms, the figure for UCCUCCUACAGCUUGCAUAGAUUUUACAAA is 0.0174 ± 0.0071.
Still for that read-out and setting: the figure for UCCUGGAUCAGCUUGCAUAGUAUUUUCUAA is 0.0634 ± 0.017; for UCCUCCUAGUCCUUGCAUAGUAUUUACAAA it is 0.0299 ± 0.0097; for UCCUCCUACACGUUGCAUAGUAUUUACAAA it is 0.062 ± 0.019.
UCCUGGAUGAGCUUGCAUAUAUUUAGUUA: the “pre-steady-state target cleavage rate” value amounted to 0.00951 ± 0.0043.
Still for that read-out and setting: the figure for UCCUGGAUGUCGUAGCAUAGUAUUUUGUUA is 0.0314 ± 0.01; for UCCUGGAUGUCGAUGCAUAGUAUAUAGUAA it is 0.063 ± 0.013.
On to UCCUGCUACAGCUUGCAUAGUAUUUUCUUA, for which the “pre-steady-state target cleavage rate” value amounted to 0.0484 ± 0.01.
On the same count and under the same terms, the figure for UCCUGGAUCAGCUUGCAAUGUAUUUACAAA is 0.0196 ± 0.0061; for UCCUGGAUGUCGUUGCAUAGUAUUUAGAUUA it is 0.0205 ± 0.0091.
Same read-out and setting: the value for UCCUGGAACAGCUUGCAUAUGUAUUUAGUUA was 0.00424 ± 0.0037.
As for UCCUGGAUCAGCUUGCAAUCUAUUUAGUUA, the “pre-steady-state target cleavage rate” value was found to be 0.0116 ± 0.0035.
Same read-out and setting: the figure for UCCUGGAUCAGCUUGCAUAGAAUUUAGUAA is 0.0373 ± 0.011; for UCCUGGAUGUCGAUGCAUAGUAUUGAGUUA it is 0.0608 ± 0.013.

The experiment is the same for the next values; noted with them: auxiliary factor: none (no GTSF1).
With “UCCUGGAUGUCGAACGUAAGUAUUUAGUUC [g2:g12:cont:t1C]”, the “pre-steady-state target cleavage rate” value was less than 0.0001.
For UCCUGGAUGUCGAUGCAUACUAUUUAGUAA, the “pre-steady-state target cleavage rate” value was less than 0.0001.
Same read-out and setting: the figure for “UCCUGGAUGAGCUUGCUAUCAUAAAUCAAA [g15:g21:cont:t1A]” is less than 0.0001.
The same measure, in the same setting: the figure for UCCUGGAUGUCGAAGCAUAGAAUUUACUUA is less than 0.0001; for “UCCUGGAUGUCCUUGCAUACAUAAAUCAAA [g12:g19:cont:t1A]” it is less than 0.0001; for UCCUGGAUCAGCAACCAUAGUAUUUACAAA it is less than 0.0001.
The same measure, in the same setting: the value for UCCUGGAUCAGCUUGGAUAGUAUUUUCAAA was less than 0.0001; that for UCCUGGAUGUCCUUGCAAAGAAUUUAGUUA was 0.00283 ± 0.0026.
Regarding UCCUGGAUGUCGAUGCAUACUAUUUAGAUA, the “pre-steady-state target cleavage rate” value is less than 0.0001.
The same measure, in the same setting: the value for UCCUGGAUGUCGAACGUAUGCUAUUUAGUUA was less than 0.0001; that for UCCUGGAUGUCGAACCAUCAGUAUUUAGUUA was less than 0.0001.
On the same count and under the same terms, the figure for UCCUGGAUGUCGAACGUAAGUAUUUAGUAUA is less than 0.0001.
